Data from PubChem BioAssay.
Calls of active or inactive are those of the source.

Tests used:
[1] = tested on: Plasmodium falciparum Sir2 (PF13_0152, Sir2A); assay: pfSir2 binders on small-molecule microarrays, primary screen, biochemical, small-molecule microarray, 635 nm fluorescence (AID 1098); conditions: small-molecule microarray binding, fluorescence 635 nm; higher = more signal;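 note: score merges spot fluorescence intensity with its signal-to-noise ratio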
[2] = small-molecule microarray binders of probe aDKK1, primary screen, biochemical, biotinylated probe, 635/667 nm fluorescence (AID 1099); conditions: higher = more signal;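 note: score merges 667nm spot fluorescence with signal to noise across triplicate slides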
[3] = small-molecule microarray binders of probe aCHRDL2, primary screen, biochemical, biotinylated probe, 635/667 nm fluorescence (AID 1100); conditions: higher = more signal
[4] = splicing luciferase reporter signal modulators, primary screen, spliceosome inhibition project, cell-based, HEK293, splice +/- reporter (AID 1101); conditions: luminescence, 24 h, higher = more signal, called active from +8 up or from −8 down;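 note: HEK293 cells carrying a splicing-competent luciferase reporter gene; test concentration not given here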
[5] = target: Fibroblast growth factor 10 (Homo sapiens) (UniProt O15520); assay: FGF10 binders on small-molecule microarrays, primary screen, biochemical, small-molecule microarray, 635 nm fluorescence (AID 1102); conditions: FGF10 binding, fluorescence 635 nm, higher = more signal
[6] = tested on: glycogen synthase kinase-3 (GSK3A per assay name; protocol says GSK3B); assay: GSK3 binders on small-molecule microarrays, primary screen, biochemical, small-molecule microarray, 635 nm fluorescence, GSK3A (AID 1103); conditions: small-molecule microarray binding, fluorescence 635 nm; higher = more signal; note: the record names both GSK3A and GSK3B
[7] = target: Epidermal growth factor receptor (Homo sapiens) (UniProt P00533); assay: EGFR binders on small-molecule microarrays, primary screen, biochemical, small-molecule microarray, 635 nm fluorescence (AID 1104); conditions: EGFR binding, higher = more signal;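 note: score merges 667 nm emission intensity with spot signal to noise over triplicate slides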
[8] = target: Follistatin-related protein 3 (Homo sapiens) (UniProt O95633); assay: FSTL3 binders on small-molecule microarrays, primary screen, biochemical, small-molecule microarray, 635 nm fluorescence (AID 1105); conditions: FSTL3 binding, higher = more signal;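 note: score merges emission near 667 nm and signal to noise per printed spot across three slides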
[9] = target: Dickkopf-related protein 1 (Homo sapiens) (UniProt O94907); assay: DKK1 binders on small-molecule microarrays, primary screen, biochemical, small-molecule microarray, 635 nm fluorescence scan (AID 1106); conditions: DKK1 binding, higher = more signal;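 note: score merges emission near 667 nm with signal to noise over three replicate slides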
[10] = tested on: Inhibin beta A chain (activin A); assay: INHBA (activin A) binders on microarrays, primary screen, biochemical, small-molecule microarray, 635 nm fluorescence scan (AID 1107); conditions: small-molecule microarray binding, higher = more signal;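 note: mouse activin A protein probed at 4.33 µg/mL on printed slides; score merges bound-protein fluorescence near 667 nm with spot signal-to-noise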
[11] = tested on: Human papillomavirus type 1a protein E7 (residues 44-93); assay: HPV1a E7 fragment binders on microarrays, primary screen, biochemical, small-molecule microarray, residues 44-93, 635 nm fluorescence (AID 1108); conditions: small-molecule microarray binding, fluorescence 635 nm; higher = more signal;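 note: E7 fragment applied at 1 µg/mL in TBST for 1 h at 4 C; score combines spot fluorescence with its signal to noise ratio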
[12] = modulators of HCV replicon luciferase signal, primary screen, HCV replication inhibitor project, Huh7 cells, luciferase reporter (AID 1109); conditions: 48 h, higher = more signal;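 note: huh7 hepatoma cells harbouring a luciferase neomycin HCV replicon reporter; luciferase luminescence as measure of HCV replicon replication; test concentration not given here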
[13] = target: Left-right determination factor 2 (Homo sapiens) (UniProt O00292); assay: LEFTY2 binders on small-molecule microarrays, primary screen, biochemical, small-molecule microarray, 635 nm fluorescence scan (AID 1110); conditions: LEFTY2 binding, higher = more signal
[14] = target: Calmodulin-1 (Homo sapiens) (UniProt P0DP23); assay: CALM1 binders on microarrays, EGTA buffer, profiling panel, biochemical, small-molecule microarray, Cy5-labelled CALM1 (AID 1111); conditions: Cy5-CALM1 binding fluorescence, higher = more signal;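 note: labelled calmodulin applied in Tris saline Tween buffer holding calcium plus EGTA and DTT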
[15] = target: Calmodulin-1 (Homo sapiens) (UniProt P0DP23); assay: calcium-bound CALM1 binders on microarrays, profiling panel, artefact control for SMM control-protein annotation, biochemical, small-molecule microarray, Cy5-labelled CALM1, plus calcium (AID 1112); conditions: Cy5-CALM1 binding fluorescence, higher = more signal;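 note: score merges spot fluorescence with signal to noise from triplicate slides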
[16] = small-molecule microarray binders of probe aWnt5a, primary screen, biochemical, biotinylated probe, 635/667 nm fluorescence (AID 1113); conditions: higher = more signal;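 note: score merges 667 nm fluorescence intensity with signal-to-noise per printed feature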
[17] = small-molecule microarray binders of probe aShh, primary screen, biochemical, biotinylated probe, 635/667 nm fluorescence (AID 1114); conditions: higher = more signal;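 note: probe is biotin-labelled aShh protein from a stem cell growth factor screen; measures binding of labelled protein to compounds printed on the slide; score merges feature fluorescence at 667 nm with signal-to-noise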
[18] = small-molecule microarray binders of probe aNog, primary screen, biochemical, biotinylated probe, 635/667 nm fluorescence (AID 1115); conditions: higher = more signal;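 note: probe is biotinylated aNog protein used at 0.15 µg/mL for 1 h at 4 C; z-score combines 667 nm fluorescence of each spot with its signal to noise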
[19] = target: Torsin-1A-interacting protein 1 (Homo sapiens) (UniProt Q5JTV8); assay: LAP1 binders from COS7 cell lysate, primary screen, small-molecule microarray, 635/667 nm fluorescence (AID 1116); conditions: COS7-hLAP1 lysate binding, 635 nm fluorescence, higher = more signal
[20] = target: Alpha-bungarotoxin (Bungarus multicinctus) (UniProt P60615); assay: alpha-bungarotoxin binders on microarray, profiling panel, artefact control for SMM control protein annotation, biochemical, small-molecule microarray, Alexa647 label, 635/667 nm fluorescence (AID 1117); conditions: alpha-BTX-A647 binding fluorescence, higher = more signal
Sequence of Alpha-bungarotoxin (Bungarus multicinctus) (P60615 whole entry, looked up): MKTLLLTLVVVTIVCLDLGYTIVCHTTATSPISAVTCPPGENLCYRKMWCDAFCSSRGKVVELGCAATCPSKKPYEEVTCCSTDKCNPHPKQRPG

Sequence of Left-right determination factor 2 (Homo sapiens) (O00292 whole entry, looked up): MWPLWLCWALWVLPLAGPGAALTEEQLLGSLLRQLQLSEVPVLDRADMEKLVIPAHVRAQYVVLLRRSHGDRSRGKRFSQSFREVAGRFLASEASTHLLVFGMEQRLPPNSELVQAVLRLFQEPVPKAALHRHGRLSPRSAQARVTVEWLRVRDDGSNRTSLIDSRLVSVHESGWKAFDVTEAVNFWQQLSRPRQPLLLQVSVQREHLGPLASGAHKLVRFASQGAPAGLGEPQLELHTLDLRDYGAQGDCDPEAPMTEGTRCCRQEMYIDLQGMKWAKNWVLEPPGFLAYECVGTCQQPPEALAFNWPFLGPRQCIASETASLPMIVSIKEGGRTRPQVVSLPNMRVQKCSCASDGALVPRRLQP
Sequence of Follistatin-related protein 3 (Homo sapiens) (O95633 whole entry, looked up): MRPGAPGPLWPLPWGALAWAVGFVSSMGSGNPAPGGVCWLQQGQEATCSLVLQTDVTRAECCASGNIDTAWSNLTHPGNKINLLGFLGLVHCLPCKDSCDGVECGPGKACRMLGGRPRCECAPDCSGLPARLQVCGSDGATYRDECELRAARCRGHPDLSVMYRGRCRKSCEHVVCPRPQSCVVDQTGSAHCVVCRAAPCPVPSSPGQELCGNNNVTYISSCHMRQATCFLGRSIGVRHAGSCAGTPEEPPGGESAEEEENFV
Sequence of Fibroblast growth factor 10 (Homo sapiens) (O15520 whole entry, looked up): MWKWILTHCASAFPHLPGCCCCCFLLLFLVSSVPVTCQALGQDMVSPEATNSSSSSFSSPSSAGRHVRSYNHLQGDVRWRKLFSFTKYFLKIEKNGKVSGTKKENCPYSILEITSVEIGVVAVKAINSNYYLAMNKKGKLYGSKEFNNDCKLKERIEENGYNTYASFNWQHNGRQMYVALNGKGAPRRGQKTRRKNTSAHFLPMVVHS
Sequence of Dickkopf-related protein 1 (Homo sapiens) (O94907 whole entry, looked up): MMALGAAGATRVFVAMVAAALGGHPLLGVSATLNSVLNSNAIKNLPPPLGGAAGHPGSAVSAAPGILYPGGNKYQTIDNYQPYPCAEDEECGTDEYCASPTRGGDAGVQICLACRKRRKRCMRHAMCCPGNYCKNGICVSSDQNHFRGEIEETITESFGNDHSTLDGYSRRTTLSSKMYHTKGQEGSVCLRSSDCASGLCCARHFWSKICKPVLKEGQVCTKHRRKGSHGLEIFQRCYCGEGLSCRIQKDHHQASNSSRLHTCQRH
Sequence of Torsin-1A-interacting protein 1 (Homo sapiens) (Q5JTV8 whole entry, looked up): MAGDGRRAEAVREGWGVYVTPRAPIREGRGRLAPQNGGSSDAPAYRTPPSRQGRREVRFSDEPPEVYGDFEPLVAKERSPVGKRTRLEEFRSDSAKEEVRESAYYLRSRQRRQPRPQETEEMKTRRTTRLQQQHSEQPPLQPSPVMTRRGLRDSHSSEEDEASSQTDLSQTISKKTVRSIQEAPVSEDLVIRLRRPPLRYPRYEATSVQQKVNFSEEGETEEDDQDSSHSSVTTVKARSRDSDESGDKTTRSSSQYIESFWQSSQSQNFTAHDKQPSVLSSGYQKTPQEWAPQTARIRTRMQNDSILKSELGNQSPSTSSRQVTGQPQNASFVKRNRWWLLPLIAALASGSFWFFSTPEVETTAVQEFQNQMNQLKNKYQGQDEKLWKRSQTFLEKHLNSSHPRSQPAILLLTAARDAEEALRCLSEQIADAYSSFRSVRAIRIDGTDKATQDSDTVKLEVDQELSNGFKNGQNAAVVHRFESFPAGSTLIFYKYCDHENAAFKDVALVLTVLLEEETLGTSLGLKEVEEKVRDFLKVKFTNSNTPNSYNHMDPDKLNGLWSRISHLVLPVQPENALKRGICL
Sequence of Epidermal growth factor receptor (Homo sapiens) (P00533 whole entry, looked up): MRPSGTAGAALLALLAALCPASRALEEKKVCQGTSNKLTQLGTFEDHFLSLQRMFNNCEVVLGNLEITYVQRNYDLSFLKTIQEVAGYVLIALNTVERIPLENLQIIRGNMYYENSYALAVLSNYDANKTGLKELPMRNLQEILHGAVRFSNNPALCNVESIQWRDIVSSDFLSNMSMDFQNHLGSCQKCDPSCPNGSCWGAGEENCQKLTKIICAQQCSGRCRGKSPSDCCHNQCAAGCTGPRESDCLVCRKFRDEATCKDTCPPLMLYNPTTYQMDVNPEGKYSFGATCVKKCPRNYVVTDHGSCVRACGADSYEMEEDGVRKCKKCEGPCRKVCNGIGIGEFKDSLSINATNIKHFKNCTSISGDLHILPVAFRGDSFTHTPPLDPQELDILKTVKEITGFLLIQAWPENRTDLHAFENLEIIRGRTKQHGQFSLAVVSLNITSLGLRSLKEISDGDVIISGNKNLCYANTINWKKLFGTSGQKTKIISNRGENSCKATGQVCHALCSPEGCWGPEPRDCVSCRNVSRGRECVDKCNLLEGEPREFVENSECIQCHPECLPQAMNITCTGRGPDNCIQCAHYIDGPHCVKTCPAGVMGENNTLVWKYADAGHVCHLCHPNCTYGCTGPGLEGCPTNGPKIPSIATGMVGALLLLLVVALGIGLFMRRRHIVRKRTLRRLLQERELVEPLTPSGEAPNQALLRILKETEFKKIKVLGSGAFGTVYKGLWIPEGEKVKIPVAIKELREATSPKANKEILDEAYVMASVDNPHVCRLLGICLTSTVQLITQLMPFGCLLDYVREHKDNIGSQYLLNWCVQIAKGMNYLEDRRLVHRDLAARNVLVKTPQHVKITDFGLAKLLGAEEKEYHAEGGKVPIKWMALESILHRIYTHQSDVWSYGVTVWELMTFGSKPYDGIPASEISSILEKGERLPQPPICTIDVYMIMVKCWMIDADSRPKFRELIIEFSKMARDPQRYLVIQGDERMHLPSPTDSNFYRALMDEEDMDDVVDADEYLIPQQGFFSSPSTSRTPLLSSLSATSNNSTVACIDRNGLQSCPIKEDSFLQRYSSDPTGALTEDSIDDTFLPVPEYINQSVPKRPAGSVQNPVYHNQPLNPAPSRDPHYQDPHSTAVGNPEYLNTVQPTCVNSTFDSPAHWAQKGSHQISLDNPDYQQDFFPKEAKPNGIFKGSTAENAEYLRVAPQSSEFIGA

SMILES	composite z-score [1]	composite z-score [2]	composite z-score [3]	z-score [4]	composite z-score [5]	composite z-score [6]	composite z-score [7]	composite z-score [8]	composite z-score [9]	composite z-score [10]	composite z-score [11]	z-score [12]	composite z-score [13]	composite z-score [14]	composite z-score [15]	composite z-score [16]	composite z-score [17]	composite z-score [18]	composite z-score [19]	composite z-score [20]
CCCCC#C[C@@H]1C=C[C@H](OC(C)=O)[C@@H](COC(C)=O)O1	0.483	-0.228	-0.595	1.07 (inactive)	0.46	0.244	0.137	0.44	0.124	0.589	0.713	-2.47	0.579	0.349	-0.0635	-0.118	-0.221	-0.285	0.339	0.217
O=C1CCCC(C2=CCCCC2=O)C1 (stereo not given)	-0.153	-0.356	-0.766	0.378 (inactive)	0.466	0.555	0.612	0.668	0.923	1.5	-0.281	-0.293	0.524	-0.732	-1.38	-0.0548	0.116	-0.14	0.086	-0.19
COc1cccc([C@H]2Oc3ccc(OC)cc3C(=NO[C@@H]3O[C@H](COC(C)=O)[C@@H](OC(C)=O)[C@H](OC(C)=O)[C@H]3OC(C)=O)[C@@H]2O)c1	-0.531	0.0366	-0.0882	0.598 (inactive)	0.261	-0.157	0.344	0.0855	0.0647	-0.43	0.104	-1.12	0.507	-0.446	-0.552	0.0206	0.137	0.124	-0.178	-0.275
CC(=O)OC[C@H]1O[C@H](CCON=C2[C@H]3CCn4c(=O)n(-c5ccccc5)c(=O)n4[C@H]3[C@H](O)[C@@H]3O[C@H]23)C=C[C@@H]1OC(C)=O	0.0057	-0.149	-0.442	0.838 (inactive)	0.527	0.494	0.432	0.446	0.404	-0.636	0.253	-4.82	0.5	-0.151	-0.354	0.0001	0.089	0.449	0.322	0.415
Cc1ccc(S(=O)(=O)N[C@H]2COC(=O)CC=C[C@H](C)[C@@H](NS(=O)(=O)c3ccc(C)cc3)COC(=O)CC=C[C@@H]2C)cc1	-0.0784	-0.217	-0.588	0.647 (inactive)	0.925	0.607	0.364	0.577	0.486	-0.136	0.584	-0.622	0.518	-0.324	-0.6	-0.351	-0.476	-0.0381	-0.129	0.149
C[C@H]1CC[C@H]2C(=O)OC(CO)CN2[C@@H]1c1ccc(Br)cc1 (stereo not given in full)	-0.273	-0.28	-0.0574	-0.522 (inactive)	0.0323	-0.536	0.242	-0.34	-0.241	0.757	-0.558	-0.125	0.137	-0.201	-0.607	-0.0778	0.0284	-0.178	-0.303	0.867
O=C(NN=C1C[C@@H](O)[C@@H](O)[C@@H]2[C@@H]3C(=O)N(C4CCCCC4)C(=O)[C@@H]3CC[C@H]12)OCc1ccccc1	0.0222	0.691	1.07	-0.177 (inactive)	0.836	0.0816	0.554	-0.483	-0.504	-0.0726	-0.342	-2.03	0.393	-0.202	0.454	-0.0051	-0.542	0.0014	0.26	0.273
CO[C@H]1COC(=O)CC=C[C@H](C)[C@@H](OC)COC(=O)[C@@H](C)COC(=O)CC=C[C@@H]1C	0.567	-0.909	-1.66	0.337 (inactive)	0.902	0.709	1.32	1.47	1.3	1.79	-0.544	-1.09	1.16	-2.12	-2.84	-0.1	-0.0769	-0.339	0.34	-1.47
CC(=O)OC[C@H]1OC(ON=CC[C@@H]2C=C[C@H](OC(C)=O)[C@@H](COC(C)=O)O2)[C@H](OC(C)=O)[C@@H](OC(C)=O)[C@@H]1OC(C)=O (stereo not given in full)	0.119	-0.0393	0.265	0.632 (inactive)	0.384	0.0032	0.261	-0.368	-0.416	-2.75	0.781	-0.3	0.624	-0.0804	-0.819	-0.0957	-0.154	-0.144	-0.0191	-0.461
CCOC(=O)[C@H](Cc1ccccc1)NC(=O)CCC1CC(OC(=O)NCCc2ccc(F)cc2)CC2(CCCC(COC(=O)NCCc3ccc(Cl)cc3)O2)O1 (stereo not given in full)	0.54	-0.0724	-0.379	-0.0219 (inactive)	0.319	0.691	0.401	0.422	0.555	0.018	1.33	-0.226	0.546	1.28	0.198	-0.158	-0.0977	0.232	0.949	0.49
CO[C@H]1COC(=O)CC=C[C@H](C)COC(=O)[C@@H](C)NC(=O)CC=C[C@@H]1C	1.56	-0.335	-1.42	-1.31 (inactive)	0.337	0.913	1.32	1.47	1.65	0.872	-1.45	-1.83	1.54	-1.13	-2.44	-0.0816	-0.0035	-0.137	0.621	0.13
